A selection: hits, their analogues and other compounds. The true share with any hit is near 3.5%.
FBW7 act: activators of human E3 ligase FBW7. Q969H0. AlphaScreen FBW7–phospho-cyclin E peptide binding, activator screen. normalized activity (activation), % at 26.1 µM. 650,000 compounds, 0.13% hits; in the data active = normalized activity above about 1.9%;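 note: purified mutant Fbw7 with reduced substrate affinity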
TEAD-YAP block: TEAD-YAP interaction inhibition. HEK-TIYL cells, TEAD-Gal4/YAP UAS-luciferase luminescence. inhibition, % at 9.12 µM. 640,000 compounds, 1.4% hits. AID 1259422; in the data active = inhibition above about 32%;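 note: 0% = median of test compound wells and 100% = reference inhibitor wells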
MITF primary: inhibitors of human MITF; 650,000 compounds, 0.91% hits; inhibition, % at 2.6 µM; O75030; AID 1259374; AlphaScreen MITF homodimerization, bead proximity signal; in the data active = inhibition above about 50%;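 note: 0% = vehicle wells with protein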
GPR151 activ: activates the human receptor GPR151 | Q8TDV0 | PathHunter beta-arrestin GPR151 cells, luminescence | activation, % at 11.2 µM | 650,000 compounds, 1% hits | AID 1508602; in the data active = activation above about 4.9%;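 note: 0% = median of compound wells and 100% = cells with positive control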
Target sequence (Q8TDV0 whole entry, looked up): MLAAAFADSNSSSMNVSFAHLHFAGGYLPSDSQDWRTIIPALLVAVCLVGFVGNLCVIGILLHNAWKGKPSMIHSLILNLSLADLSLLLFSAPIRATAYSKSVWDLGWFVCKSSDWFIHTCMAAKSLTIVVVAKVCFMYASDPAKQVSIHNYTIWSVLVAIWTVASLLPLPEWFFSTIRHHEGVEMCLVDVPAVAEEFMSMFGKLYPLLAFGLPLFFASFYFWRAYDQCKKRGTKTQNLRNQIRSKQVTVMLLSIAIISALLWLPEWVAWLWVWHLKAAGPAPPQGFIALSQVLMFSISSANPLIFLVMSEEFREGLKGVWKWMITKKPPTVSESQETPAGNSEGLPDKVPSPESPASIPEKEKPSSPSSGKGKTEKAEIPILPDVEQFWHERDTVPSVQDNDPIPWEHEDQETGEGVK
GPR151 confirm: human GPR151 activation, confirmation screen; shares compounds with GPR151 activ; GPR151 PathHunter beta-arrestin cells, luminescence, 90 min; % of EA-reagent control over plate median; activation, % at 11.2 µM; 6,700 tested, under 10 active; AID 1508609;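 active = mean percent activation across replicates above the confirmation screen cutoff of 4.91%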
GPR119 counter: GPR119 activation, counter-screen for GPR151 activators | shares compounds with GPR151 activ | GPR119 PathHunter beta-arrestin cells, luminescence, 90 min; 0 = compound-well median, 100 = enzyme-acceptor control | activation, % at 11.2 µM | 6,700 compounds, 0.3% hits | AID 1508611;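 active = mean percent activation in the counterscreen above 29.09%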;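 note: counterscreen on off-target GPR119 to flag nonselective hits from the GPR151 activator screen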
The depositor's hits bear a star; . = not tested or not shown; ! = a repeat was not active.

SMILES | FBW7 act | TEAD-YAP block | MITF primary | GPR151 activ | GPR151 confirm | GPR119 counter
O=C(CSC1=NC(=O)C(Cc2ccccc2)C(=O)N1)Nc1ccccc1 (stereo unspecified) | 0 | 4 | -1 | -1 | . | .
CCCNc1ccc2ncc(-c3ccc(N4CCOCC4)cc3)n2n1 | 0 | 10 | 8 | 0 | . | .
CC(=O)COc1cc2c(C)cc(=O)oc2cc1Cl | 0 | 7 | -9 | 5.6* | 2 | 12
CN1CCC(N(C(=O)c2ccc(C(F)(F)F)cc2)C2CCN(C)CC2)CC1 | 0 | -7 | -4 | 6.2* | -1 | -12
Cc1ccc2c(Cn3ncc(Cl)c(Cl)c3=O)cc(=O)oc2c1 | 0 | -11 | -11 | 0 | . | .
Cc1ccc(CS(=O)(=O)CC2Nc3ccc(C(=O)N4CCN(c5cccc(C(F)(F)F)c5)CC4)cc3NC2=O)cc1 (stereo unspecified) | 0 | 0 | -1 | 0 | . | .
COCCCNC(=O)c1ccc(CNC(=O)c2ccc3c(c2)OCO3)cc1 | 0 | 3 | 5 | 5.7* | -1 | -5
O=C1CCCN1CCn1cnc2c(NC3CC3)nc(Nc3ccncc3)nc21 | 0 | 1 | 0 | 12* | 0 | -3
O=C(CN1Cc2ccccc2OC(c2ccccc2F)C1)N1CCCC1c1n[nH]c(=O)[nH]1 (stereo unspecified) | 0 | -8 | -11 | 7.5* | 0 | 2
CCCOc1ccc([N+](=O)[O-])cc1C=C1C(=O)NC(=S)NC1=O | 0 | 6 | 0 | 5.1* | 0 | -3
CCN(CC(=O)Nc1ccccc1C(F)(F)F)CC(=O)Nc1cccc2ccccc12 | 0 | 28 | -1 | 2 | . | .
O=[N+]([O-])c1ccc(Nc2ccccc2Cl)c([N+](=O)[O-])c1 | 0 | 3 | 11 | 2 | . | .
O=C(Cn1c(-c2cccnc2)nc2ccccc21)NCc1ccccc1Cl | 0 | -8 | 7 | 5.6* | 0 | 2
O=C(NCc1nc(-c2ccncc2)n[nH]1)C(c1ccccc1)C1CCCCC1 (stereo unspecified) | 0 | 0 | -6 | 7.1* | 0 | -2
CCOC(=O)C1CCN(C(=O)/C(=C/c2cccc([N+](=O)[O-])c2)c2ccccc2)CC1 | 0 | -1 | 12 | 8.7* | 0 | -13
COc1ccc(/C=N/n2cnnc2)cc1COc1ccc([N+](=O)[O-])cc1 | 0 | 6 | -1 | 0 | . | .
O=C(CN1C(=O)c2cccc([N+](=O)[O-])c2C1=O)OCc1ccc(Cl)cc1 | 1 | -1 | 2 | 7.3* | 0 | -8
COc1ccc(CN2CCC(CNC(=O)c3ccncc3)CC2)cc1 | 0 | -3 | 5 | 0 | . | .
CCCCN(CC)S(=O)(=O)c1ccc(C(=O)Nc2sc3c(c2C(=O)OCC)CCN(C(C)C)C3)cc1 | 0 | -4 | -1 | 5.6* | -2 | -11
COc1ccccc1OCCOc1ccc(C=O)cc1 | 0 | -2 | 6 | -1 | . | .
COc1cc(C(=O)N(CCCN2CCOCC2)c2nc3c(C)ccc(C)c3s2)cc(OC)c1OC | 0 | -18 | 4 | 0 | . | .
Cc1cc(C)cc(NC(=O)Cn2ncc3c2-c2ccccc2OC3)c1 | 0 | 0 | -6 | 2 | . | .
CC(C)CCn1c(=O)c2sccc2n2c(CCCC(=O)NC3CC3)nnc12 | 0 | 6 | 4 | 5.0* | 1 | 1
Cc1n[nH]c(C)c1S(=O)(=O)N1CCCC(C(=O)c2cccc(C(F)(F)F)c2)C1 (stereo unspecified) | 0 | 2 | -4 | 1 | . | .
Cc1ccc(C(=O)N2CCN(c3ccc([N+](=O)[O-])c(NCCc4ccccc4)c3)CC2)cc1 | 0 | 8 | -9 | 0 | . | .
SMILES | FBW7 act | TEAD-YAP block | MITF primary | GPR151 activ | GPR151 confirm | GPR119 counter
O=C(Nc1ccc(N2CCOCC2)cc1)c1ccnc(N2CCOCC2)c1 | 0 | -8 | 10 | 5.5* | -1 | 6
COC(=O)CN1C(=O)S/C(=C/c2ccc(OCC(=O)O)cc2)C1=O | 0 | 8 | 13 | 9.8* | 1 | 5
COc1ccc(N2C(=O)c3ccc(C(=O)NN4C(=O)c5ccccc5C4=O)cc3C2=O)cc1 | 0 | -6 | 6 | 1 | . | .
CC(=O)c1ccc(OCc2cc(C(=O)N(C)C(C)c3ccon3)no2)cc1 (stereo unspecified) | 0 | 2 | -19 | -2 | . | .
CCOC(=O)CC1CCc2c([nH]c3ccc(C)cc23)C1=O (stereo unspecified) | 0 | -21 | 3 | 1 | . | .
COC(=O)[C@@H]1C[C@@H](NC(=O)c2ccccc2OC)CN1Cc1ccc(F)cc1F | 0 | -14 | -1 | -1 | . | .
CCOc1cccc2c1OC(c1ccc(OC)cc1)N1N=C(c3ccc(C)o3)CC21 (stereo unspecified) | 0 | -12 | -4 | -2 | . | .
COC(=O)c1ccccc1Oc1c([N+](=O)[O-])c(C)nn1-c1ccccc1 | 0 | 23 | 2 | -1 | . | .
O=C(COC(=O)CCS(=O)(=O)c1ccccc1Cl)NC(=O)NCc1ccco1 | 0 | 2 | -2 | 6.4* | 2 | 0
Cc1ccc(Cl)cc1NC(=O)N[C@H]1C[C@H]2C(=O)N3CCC[C@H]3C(=O)N2C1 | 0 | -5 | -1 | 0 | . | .
Nc1ncc(Cc2cccc([N+](=O)[O-])c2)s1 | 0 | 6 | -9 | 5.4* | 0 | -4
CCCCCC1CCC(c2ccc(OC(=O)c3ccc(C4CCC(CCC)CC4)cc3)cc2)CC1 (stereo unspecified) | 0 | 10 | -3 | 1 | . | .
CCOc1ccc(N(C(C)C(=O)Nc2ccccc2OC)S(C)(=O)=O)cc1 (stereo unspecified) | 0 | 17 | 1 | -1 | . | .
Nc1nonc1-c1nc2ccccc2n1CC(=O)Nc1ccc(OC(F)(F)F)cc1 | 0 | 3 | -1 | -2 | . | .
COc1ccc(/C=C2\SC(=N)N(c3nccs3)C2=O)cc1OC | 0 | 1 | -4 | 5.7* | 0 | -3
CCC1(c2ccc(F)cc2)NC(=O)N(Cc2ccccc2C#N)C1=O (stereo unspecified) | 0 | -3 | -4 | 5.7* | 1 | 12
COCCCNc1nc2c(S(=O)(=O)c3ccccc3)nnn2c2ccsc12 | 0 | -7 | -3 | 6.5* | 1 | 9
CC(C)N(C(=O)CN(C)S(=O)(=O)c1ccc2c(c1)CCC(=O)N2)C1CCCCC1 | 0 | -2 | -8 | 0 | . | .
CN=c1nc(-c2ccccc2)n(-c2ccccc2)s1 | 0 | -7 | 2 | 0 | . | .
C/C(CC(=O)NC12CC3CC(CC(C3)C1)C2)=N\NC(=O)c1cccs1 | 0 | -72 | 7 | 1 | . | .
COC(=O)c1ccc(CSc2nc(C)[nH]c2[N+](=O)[O-])o1 | 0 | 0 | -16 | 2 | . | .
Cc1c(-c2ccccc2)c(=O)oc2cc(OCC#N)ccc12 | 0 | 11 | -3 | 6.5* | 0 | 8
CC(Cl)C(=O)N(Cc1ccccc1)Cc1ccccc1 (stereo unspecified) | 0 | 8 | -18 | 5.1* | 0 | 8
COc1ccc(C(=O)NCc2nnc(SCC(=O)c3ccccc3)n2C)cc1 | 0 | -6 | 13 | 6.5* | -1 | 1
CCCOc1ccc(C(=O)Nc2sc3c(c2C(=O)OCC)CCCC3)cc1 | 1 | -2 | 9 | 7.4* | 0 | 8
CCC(C)OC(=O)C1=C(C)NC2=C(C(=O)CC(c3ccc(OC)cc3)C2)C1c1cc(OC)c(OC)cc1Br (stereo unspecified) | -1 | 11 | -2 | 7.5* | 2 | 6

Compound activity as filed in PubChem.
